Where “and” joins values, the source holds several entries; their conditions need not be identical. Equal values may be shown once. Inconclusive results are not listed. Calls of active or inactive are those of the source. Unless noted, the call rests on the fitted dose curve; in most records, active means well fitted curve in the direction sought with a large enough effect; inconclusive means small, poorly fitted or top-dose-only effect, or another doubt; inactive means no such curve, though single readings can be large; an effect the other way counts as inactive or inconclusive.

Consider ten compounds from PubChem BioAssay (NCATS).

Test [1] in a line: Cell Viability - BJ (AID 421; calls by dose curve;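 further: potency means the concentration at half of the fitted maximal effect; cells exposed to compound for 40 hours at 37 °C before readout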). The note with it: BJ fibroblast viability, qHTS. In a few lines: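 Cytotoxicity as drop in intracellular ATP (CellTiter-Glo, 20 min RT) after 40 hr compound exposure of BJ fibroblasts at 37 °C. Titrations scaled between DMSO and 100 uM tamoxifen, Hill-fitted for AC50.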
Test [2] addresses Mitogen-activated protein kinase 10 (Mus musculus) (UniProt Q61831). Nature of the test: JNK3 AlphaScreen Assay (AID 530; active means well fitted curve in either direction with a large enough effect, not every such curve was filed as active;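 further: kinase came from lysate of stimulated human HepG2 cells; signal reports phosphorylation of biotinylated GST-cJun 1-79 at Ser73 with 10 µM ATP; series mostly up to about 57 µM; on the % scale 0 is the no-effect control and ±100 the full control effect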). In short, it runs like this: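 Pre-activated (IL-1β/TNFα) JNK3 in HepG2 lysates phosphorylates biotin-GST-cJun(1-79), 10 uM ATP; anti-phospho-cJun(Ser73) AlphaScreen read at room temperature, pH 7.6 Tris buffer. Compounds pre-incubated 15 min as titrations.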

Test [3] has as its target Cytochrome P450 3A4 (Homo sapiens) (UniProt P08684). Briefly: qHTS Assay for Inhibitors and Substrates of Cytochrome P450 3A4 (AID 884). Further: series mostly up to about 57 µM; on the % scale 0 is the no-effect control and ±100 the full control effect; nearly all actives have a fitted effect of over 50% in size. In short, it runs like this: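 20 nM human CYP3A4 with 25 uM Luciferin-PPXE (at KM) in 200 mM KPO4, preincubated 10 min with compound; NADPH regeneration started a 60 min RT reaction. Luciferin detected by luminescence, normalized to 57 uM ketoconazole as full inhibition.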

Test [4] can be described thus: Cell Viability - LYMP2-014 (AID 983).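 Further: series mostly up to about 92 µM; cells exposed to compound for 24 h at 37 °C; plate controls were DMSO only for no effect and 92 µM tetraoctylammonium bromide for full effect; nearly all actives have a fitted effect of over 50% in size.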 In short, it runs like this: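 LYMP2-014 human lymphoblastoid cells, 2500/well, treated 24 h at 37 C in complete medium; viability by CellTiter-Glo ATP luminescence after 30 min at room temperature. AC50 from Hill fits of qHTS concentration-response; tetraoctylammonium bromide positive control.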
Test [5] can be described thus: Cell Viability - LYMP2-016 (AID 984).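 Further: cells exposed to compound for 24 hours at 37 °C; on the % scale 0 is the no-effect control and ±100 the full control effect; nearly all actives have a fitted effect of over 55% in size.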 In a few lines: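 Cells were seeded at 2500 per well and rested 5 hr before a 24 hr compound exposure at 37 C. Viability was then gauged as cellular ATP by luciferase luminescence, with AC50 values fitted to the Hill equation.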
Test [6] concerns the target Bile acid receptor (Homo sapiens) (UniProt Q96RI1). Briefly: qHTS assay for small molecule antagonists of farnesoid X receptor signaling (AID 588526; calls by dose curve; further: on the % scale 0 is the no-effect control and ±100 the full control effect). In short, it runs like this:
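Antagonist mode: titrated compounds tested against chenodeoxycholic acid stimulation (normalized to 50 uM CDCA and DMSO) in GeneBLAzer HEK293T cells for 16 h. Beta-lactamase read by CCF4 fluorescence; IC50 from Hill fits.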

For test [7], the target named is Glucocorticoid receptor (Homo sapiens) (UniProt P04150). Nature of the test: qHTS assay for small molecule antagonists of glucocorticoid receptor signaling (AID 588533; active means well fitted inhibition curve with a large enough effect in the signal ratio, with a control signal flat, not every such curve was filed as active; the % refers to the signal ratio;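 further: cells stimulated with 2 nM dexamethasone as agonist; on the % scale 0 is the no-effect control and ±100 the full control effect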). In short, it runs like this: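 Antagonist-mode qHTS: compound titrations added to GRE-bla HeLa cells, then dexamethasone 2 nM final; 18 h, 37 C. CCF4 FRET fluorescence normalized to dexamethasone and DMSO; IC50 from Hill fit.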

Test [8] in a line: qHTS assay for small molecule antagonists of peroxisome proliferator-activated receptor delta signaling (AID 588535; active means well fitted inhibition curve with a large enough effect in the signal ratio, with a control signal flat, not every such curve was filed as active; the % refers to the signal ratio;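 on max response: cells co-treated with a PPAR-delta agonist as stimulator during compound exposure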). The note with it: HEK293T PPARd-UAS-bla, beta-lactamase FRET ratio, 18 h; 460 nm channel. In short, it runs like this:
(§1)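 Antagonist-mode beta-lactamase reporter (GeneBLAzer PPAR-delta-UAS-bla) in HEK293T cells, 2% charcoal/dextran FBS, 4000 cells/well. Compound titrations, 18 h at 37 C; CCF4 ratio read, IC50 and efficacy from Hill fits.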

The target of test [9] is Peroxisome proliferator-activated receptor delta (Homo sapiens) (UniProt Q03181). The description is as above. In short, it runs like this: as §1
The target of test [10] is Peroxisome proliferator-activated receptor gamma (Homo sapiens) (UniProt P37231). Nature of the test: qHTS assay for small molecule antagonists of peroxisome proliferator-activated receptor gamma signaling (AID 588537; active means well fitted inhibition curve with a large enough effect in the signal ratio, with a control signal flat, not every such curve was filed as active; the % refers to the signal ratio;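 further: reporter cells co-stimulated with 50 nM rosiglitazone agonist during compound treatment; % of control where 0% means no effect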). In short, it runs like this: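 PPARγ-UAS-bla HEK293 cells (3000/well) in 1% charcoal/dextran-stripped FBS are treated with compound, then stimulated with 50 nM rosiglitazone for 16 h at 37 °C. Read-out is CCF4 β-lactamase fluorescence after 2 h at RT. IC50 comes from Hill fits normalised to rosiglitazone and DMSO.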

Test [11] in a line: qHTS assay for small molecule agonists of the antioxidant response element (ARE) signaling pathway (AID 651741; active means well fitted activation curve with a large enough effect in the signal ratio; the % refers to the signal ratio; further: % of control where 0% means no effect). In a few lines:
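CellSensor ARE-bla HepG2 cells (2,000/well) carrying ARE-driven beta-lactamase, exposed 16 h at 37 C. LiveBLAzer B/G FRET substrate added for 2 h at room temperature; fluorescence intensity read.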

Test [12] is described as follows: qHTS assay to identify small molecules that stimulate interleukin-8 (IL-8) secretion (AID 651758; active means well fitted activation curve with a large enough effect in the signal ratio; the % refers to the signal ratio; further: 0% is about no effect). In a few lines: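 THP-1 cells (2000/well) exposed to compound 16 h at 37 C; secreted IL-8 then detected by HTRF with cryptate- and XL665-labelled anti-IL-8 antibody pair after 1-3 h at room temperature.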
For test [13], the target named is Peroxisome proliferator-activated receptor alpha (Homo sapiens) (UniProt Q07869). Briefly: qHTS assay for small molecule agonists of the peroxisome proliferator-activated receptor alpha (PPARalpha) signaling pathway (AID 651778). Further: % of control where 0% means no effect. The note with it: PathHunter PPARalpha complementation, chemiluminescence, 6 h; max response: stronger effect = higher value. In short, it runs like this: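 Enzyme-fragment complementation assay in which ligand-bound PPARalpha translocates and forms an active enzyme that generates chemiluminescence. Cells were plated overnight, exposed to compound for 6 hr at 37 C, and then given detection reagent for 60 min at room temperature.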

The target of test [14] is Phospholipid hydroperoxide glutathione peroxidase GPX4 (Homo sapiens) (UniProt P36969). Nature of the test: Primary qHTS Assay for Inhibitors of Recombinant Selenoprotein Glutathione Peroxidase 4 (GPX4) (AID 1845192). Further: nearly all actives have a fitted effect of over 65% in size. In a few lines:
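GR-coupled assay: recombinant GPX4 preincubated 30 min with compound at room temperature; final 200 nM GPX4, 1 mM GSH, 0.5 mM cumene hydroperoxide, 0.5 mM NADPH, 100 nM GR, 0.01% BSA, pH 7.5 Tris. NADPH fluorescence (340/450 nm) read at 0 and 15 min.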

Test [15] in a line: Cell Viability - LYMP2-013 (AID 970).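 Further: series mostly up to about 92 µM; cells exposed to compound for 24 h at 37 °C; 0% = DMSO only and full inhibition = tetraoctylammonium bromide control; nearly all actives have a fitted effect of over 55% in size.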 In a few lines: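 Human lymphoblastoid LYMP2-013 cells, 2500/well, treated 24 h at 37 C in complete medium; viability as intracellular ATP by CellTiter-Glo luminescence after 30 min. AC50 from Hill fits of qHTS concentration-response.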
Test [16] concerns the target Thyroid hormone receptor beta (Homo sapiens) (UniProt P10828). Nature of the test: qHTS assay for small molecule agonists of thyroid hormone receptor beta signaling (AID 588545; calls by dose curve;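 further: 0% = DMSO only and 100% = 10 nM T3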). In short, it runs like this: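 Stimulation of a TR-driven beta-lactamase reporter was quantified in GripTite HEK 293 cells. Compound series ran for 18 hrs; curves were normalized to T3 and DMSO controls and fitted to yield EC50.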

The nature of test [17]: qHTS assay for small molecule activators of the nuclear factor-kappa B (NF-kB) signaling pathway (AID 651749; active means well fitted activation curve with a large enough effect in the signal ratio; the % refers to the signal ratio; further: series mostly up to about 77 µM; % of control where 0% means no effect). The note with it: NF-kB-bla ME-180 cells, beta-lactamase FRET ratio, 16 h; stronger effect = higher value. In a few lines: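 NF-kB-bla ME-180 cells carrying a beta-lactamase reporter under an NF-kB response element, 2,000 cells/well, exposed to compound for 16 hr at 37C; FRET-based beta-lactamase fluorescence read-out of pathway activation.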

Test [18] in a line: qHTS assay for cell viability of HEK293 cells (AID 743288). Further: on the % scale 0 is the no-effect control and ±100 the full control effect; nearly all actives have a fitted effect of over 50% in size. The following applies: ATP luminescence (CellTiter-Glo), 18 h; max response: stronger effect = lower value. In a few lines: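 HEK293 parental, 2,000 cells/well; ≥5 h pre-incubation 37 C; pintool compound addition; 18 h, 37 C; CellTiter-Glo 30 min RT; luminescence read.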
Test [19] in a line: qHTS assay for small molecule disruptors of the mitochondrial membrane potential - 5 hr assay (AID 651755; calls by dose curve; further: on the % scale 0 is the no-effect control and ±100 the full control effect; nearly all actives have a fitted effect of over 40% in size). In a few lines:
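HepG2 cells (2,000/well), attached overnight, exposed to compound 5 hr at 37C, then Mito-MPS dye 30 min. Fluorescence read for monomers (490/535 nm) and aggregates (540/590 nm).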

Chain of Phospholipid hydroperoxide glutathione peroxidase GPX4 (Homo sapiens) (P36969 whole entry, looked up): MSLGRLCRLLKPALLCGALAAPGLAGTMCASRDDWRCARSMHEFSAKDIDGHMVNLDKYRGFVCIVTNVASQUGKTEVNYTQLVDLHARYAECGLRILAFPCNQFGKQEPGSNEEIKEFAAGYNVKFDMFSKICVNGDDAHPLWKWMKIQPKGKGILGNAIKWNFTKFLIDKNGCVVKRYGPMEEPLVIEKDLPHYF
Chain of Bile acid receptor (Homo sapiens) (Q96RI1 whole entry, looked up): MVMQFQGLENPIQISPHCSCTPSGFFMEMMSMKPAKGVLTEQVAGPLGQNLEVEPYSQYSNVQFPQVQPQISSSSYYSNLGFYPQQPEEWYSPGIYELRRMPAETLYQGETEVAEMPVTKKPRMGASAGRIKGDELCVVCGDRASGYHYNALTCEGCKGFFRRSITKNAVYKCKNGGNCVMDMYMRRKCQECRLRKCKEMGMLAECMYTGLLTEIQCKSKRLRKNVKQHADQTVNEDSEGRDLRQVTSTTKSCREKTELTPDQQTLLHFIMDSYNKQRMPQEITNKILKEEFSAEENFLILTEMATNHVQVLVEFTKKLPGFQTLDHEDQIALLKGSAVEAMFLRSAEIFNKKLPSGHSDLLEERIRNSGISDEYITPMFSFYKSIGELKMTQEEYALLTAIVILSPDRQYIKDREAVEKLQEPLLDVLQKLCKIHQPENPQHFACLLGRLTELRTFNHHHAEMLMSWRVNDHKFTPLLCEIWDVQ
Chain of Peroxisome proliferator-activated receptor alpha (Homo sapiens) (Q07869 whole entry, looked up, the tested form may be a part): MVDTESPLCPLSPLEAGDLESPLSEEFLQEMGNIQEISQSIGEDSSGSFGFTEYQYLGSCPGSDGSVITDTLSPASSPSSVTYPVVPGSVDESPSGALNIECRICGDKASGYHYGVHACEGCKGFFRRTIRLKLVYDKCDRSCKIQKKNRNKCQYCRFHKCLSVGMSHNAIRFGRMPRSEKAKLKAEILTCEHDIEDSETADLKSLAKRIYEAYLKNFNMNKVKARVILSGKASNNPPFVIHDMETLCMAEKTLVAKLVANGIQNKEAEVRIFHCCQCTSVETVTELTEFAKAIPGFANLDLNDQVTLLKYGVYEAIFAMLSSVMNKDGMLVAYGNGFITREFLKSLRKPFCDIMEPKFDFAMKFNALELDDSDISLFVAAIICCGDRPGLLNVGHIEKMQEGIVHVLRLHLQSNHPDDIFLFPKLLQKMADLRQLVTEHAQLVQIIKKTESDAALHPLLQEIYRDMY
Chain of Peroxisome proliferator-activated receptor gamma (Homo sapiens) (P37231 whole entry, looked up): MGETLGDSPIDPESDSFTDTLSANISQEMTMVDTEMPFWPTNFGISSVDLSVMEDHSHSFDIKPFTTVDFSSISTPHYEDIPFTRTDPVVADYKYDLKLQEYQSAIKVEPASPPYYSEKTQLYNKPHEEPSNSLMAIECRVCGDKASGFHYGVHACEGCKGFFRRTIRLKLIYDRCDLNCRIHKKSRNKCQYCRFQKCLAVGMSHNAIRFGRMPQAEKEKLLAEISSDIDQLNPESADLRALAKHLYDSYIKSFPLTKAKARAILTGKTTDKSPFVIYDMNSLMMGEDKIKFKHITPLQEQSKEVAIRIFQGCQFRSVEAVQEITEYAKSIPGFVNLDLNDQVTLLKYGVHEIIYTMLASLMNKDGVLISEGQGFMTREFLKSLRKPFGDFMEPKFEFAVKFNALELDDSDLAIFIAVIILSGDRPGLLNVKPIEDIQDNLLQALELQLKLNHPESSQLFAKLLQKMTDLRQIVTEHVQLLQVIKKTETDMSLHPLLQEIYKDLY
Chain of Cytochrome P450 3A4 (Homo sapiens) (P08684 whole entry, looked up): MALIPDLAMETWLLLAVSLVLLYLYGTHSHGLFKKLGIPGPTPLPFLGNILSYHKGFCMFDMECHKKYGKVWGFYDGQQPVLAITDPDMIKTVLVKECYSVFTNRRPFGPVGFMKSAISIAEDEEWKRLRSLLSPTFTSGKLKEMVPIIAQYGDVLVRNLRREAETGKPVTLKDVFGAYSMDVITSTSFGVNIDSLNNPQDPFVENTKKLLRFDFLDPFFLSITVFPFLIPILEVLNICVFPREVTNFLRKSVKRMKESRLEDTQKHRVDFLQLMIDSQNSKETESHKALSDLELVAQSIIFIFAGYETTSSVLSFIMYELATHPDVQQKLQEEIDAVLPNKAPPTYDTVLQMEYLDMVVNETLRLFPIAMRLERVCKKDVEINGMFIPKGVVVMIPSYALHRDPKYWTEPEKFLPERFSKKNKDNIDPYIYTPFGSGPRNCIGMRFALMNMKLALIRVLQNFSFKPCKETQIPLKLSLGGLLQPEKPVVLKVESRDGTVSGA
Chain of Peroxisome proliferator-activated receptor delta (Homo sapiens) (Q03181 whole entry, looked up): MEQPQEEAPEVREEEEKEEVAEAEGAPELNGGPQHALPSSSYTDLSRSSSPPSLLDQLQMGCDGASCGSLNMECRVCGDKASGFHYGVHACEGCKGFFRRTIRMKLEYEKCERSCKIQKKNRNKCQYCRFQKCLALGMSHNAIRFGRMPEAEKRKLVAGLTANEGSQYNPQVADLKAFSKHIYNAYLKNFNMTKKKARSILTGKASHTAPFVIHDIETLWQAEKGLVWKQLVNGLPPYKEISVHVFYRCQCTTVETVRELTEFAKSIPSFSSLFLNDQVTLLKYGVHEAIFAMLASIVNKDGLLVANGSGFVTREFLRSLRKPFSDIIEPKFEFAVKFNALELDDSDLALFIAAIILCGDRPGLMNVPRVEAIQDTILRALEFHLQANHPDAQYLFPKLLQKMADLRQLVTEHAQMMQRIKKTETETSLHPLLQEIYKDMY
Chain of Glucocorticoid receptor (Homo sapiens) (P04150 whole entry, looked up): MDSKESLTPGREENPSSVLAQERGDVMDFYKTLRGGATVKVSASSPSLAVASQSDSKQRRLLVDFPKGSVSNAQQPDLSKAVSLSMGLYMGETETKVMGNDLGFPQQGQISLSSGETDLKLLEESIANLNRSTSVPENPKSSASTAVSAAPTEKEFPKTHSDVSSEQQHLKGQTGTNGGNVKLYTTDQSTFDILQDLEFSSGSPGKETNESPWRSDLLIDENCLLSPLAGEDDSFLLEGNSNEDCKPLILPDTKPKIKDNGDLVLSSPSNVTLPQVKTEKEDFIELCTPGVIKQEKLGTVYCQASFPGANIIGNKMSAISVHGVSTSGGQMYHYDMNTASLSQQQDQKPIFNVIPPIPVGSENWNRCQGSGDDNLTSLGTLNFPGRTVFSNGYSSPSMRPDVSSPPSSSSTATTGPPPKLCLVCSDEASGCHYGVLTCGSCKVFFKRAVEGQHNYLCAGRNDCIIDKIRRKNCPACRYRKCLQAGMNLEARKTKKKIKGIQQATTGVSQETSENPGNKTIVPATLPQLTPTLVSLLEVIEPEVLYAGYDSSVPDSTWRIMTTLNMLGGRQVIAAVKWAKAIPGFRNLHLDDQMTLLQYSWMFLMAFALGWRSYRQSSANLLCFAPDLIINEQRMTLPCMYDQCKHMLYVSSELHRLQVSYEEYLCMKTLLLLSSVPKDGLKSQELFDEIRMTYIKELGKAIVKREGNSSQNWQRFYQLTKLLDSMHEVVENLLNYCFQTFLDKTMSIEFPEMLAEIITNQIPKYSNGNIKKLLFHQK
Chain of Thyroid hormone receptor beta (Homo sapiens) (P10828 whole entry, looked up): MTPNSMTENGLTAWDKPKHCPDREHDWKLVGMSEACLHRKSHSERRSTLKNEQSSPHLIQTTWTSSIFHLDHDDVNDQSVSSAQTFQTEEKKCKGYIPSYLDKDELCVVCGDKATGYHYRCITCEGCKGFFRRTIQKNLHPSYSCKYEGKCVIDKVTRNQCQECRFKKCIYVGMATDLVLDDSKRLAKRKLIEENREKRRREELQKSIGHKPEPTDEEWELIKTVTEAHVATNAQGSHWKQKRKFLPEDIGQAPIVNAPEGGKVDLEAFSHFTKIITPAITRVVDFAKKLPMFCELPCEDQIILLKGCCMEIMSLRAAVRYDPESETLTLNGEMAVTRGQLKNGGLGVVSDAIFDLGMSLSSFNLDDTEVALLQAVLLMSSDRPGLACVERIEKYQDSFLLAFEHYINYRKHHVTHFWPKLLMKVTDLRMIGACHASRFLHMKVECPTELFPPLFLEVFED

As for `O=[N+]([O-])c1cccc(Cl)c1Cl`, the Potency in test [1] was > 92 µM (inactive). Besides, the Potency result in [2], in [3], in [4], in test [5], in test [7] and in [9] was “inactive” each time. Moreover, the Potency entry in test [11] and in test [12] was “inactive” in each case. In addition, the result in test [6] and in [10] was inactive. For the same compound, the max response in [8] is -5.68% and -3.79%; in test [13] it was -3.44% (inactive) and -1.57% (inactive).

In the case of `NC(N)=NCCC[C@@H](N)C(=O)N[C@@H](CCCN=C(N)N)C(=O)N1CCC[C@H]1C(=O)N1C[C@H](O)C[C@H]1C(=O)NCC(=O)N[C@@H](Cc1cccs1)C(=O)N[C@@H](CO)C(=O)N1Cc2ccccc2C[C@@H]1C(=O)N1[C@H](C(=O)N[C@@H](CCCN=C(N)N)C(=O)O)C[C@@H]2CCCC[C@@H]21`, the Potency result in [14] was “inactive”.

Consider `CC(=O)OCC1=C(C(=O)O)N2C(=O)[C@@H](NC(=O)CC#N)[C@H]2SC1`, for which the Potency entry in test [14] is “inactive”.

For the compound `CCCC(=O)O[C@]1(C(=O)COC(C)=O)CC[C@H]2C3C[C@H](F)C4=CC(=O)C=C[C@]4(C)[C@@]3(F)[C@@H](O)C[C@@]21C` (stereo partly specified), in test [14], the Potency result was “inactive”.

As to `C[C@@H](O)[C@H]1C(=O)N2C(C(=O)O)=C(S[C@@H]3CN[C@H](C(=O)Nc4cccc(C(=O)O)c4)C3)[C@H](C)[C@H]12`, the Potency result in test [14] was “inactive”.

As for `CCCCC(F)(F)C1(O)CCC2C(CC(=O)C2CCCCCCC(=O)O)O1` (stereo unspecified), the Potency result in test [14] was “inactive”.

Turning to `O=C(O)c1ccc(O)cc1O`, the Potency in test [1] was > 92 µM (inactive). Further, the Potency entry in [2], in test [3], in test [15], in test [5], in [7] and in test [9] was “inactive” throughout. Moreover, the Potency result in test [11] and in [12] was “inactive” each time. The compound was called inactive in [6], in test [10] and in test [16]. Besides, the max response in test [8] is 43.1%; in test [18], -11.1% (inactive) and 9.9% (inactive). Also, the activation in test [17] is 0.834% (inactive) and -0.343% (inactive).

As for `CCCN(CCC)C(=O)SCC`, the Potency entry in test [2], in test [3], in test [7], in test [11] and in test [19] was “inactive” in each case. The compound was classed as inactive in test [10]. In addition, the max response in [18] was -7.69% (inactive) and -8.5% (inactive).

For the compound `c1ccc2c(c1)c1cccc3ccc4cccc2c4c31`, the Potency entry in test [3], in test [4], in test [7] and in [9] was “inactive” in each case. Besides, the result in [6] was inactive. The max response in test [8] was 25.2% and 42.4%. The activation in [17] is 2.08% (inactive) and 3.95% (inactive).

`Cc1cccc([N+](=O)[O-])c1C`: the Potency entry in test [2], in test [3], in test [9], in test [11] and in test [12] was “inactive” throughout. In addition, the max response in test [8] was -14.5% and -6.43%; in test [13], 2.79% (inactive) and -1.9% (inactive). The outcome in test [10] was inactive. In addition, the activation in [17] is -0.813% (inactive) and -0.315% (inactive).
